Results on five compounds are retold here after PubChem BioAssay (NCATS).

Each structure is given as a SMILES string. Records with an inconclusive call do not appear. Active and inactive are the calls of the source. The call rests on the fitted dose curve; in most records, active means well fitted inhibition curve with a large enough effect; inconclusive means small, poorly fitted or top-dose-only effect; inactive means flat fitted curve, though single readings scatter.

One assay is described as follows: qHTS profiling for inhibitors of Plasmodium falciparum proliferation (AID 504749).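 Further: 0% = DMSO vehicle and full inhibition = artemisinin control; nearly all actives have a fitted effect of over 60% in size.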 The settings on record: P. falciparum in erythrocytes, SYBR Green DNA, 72 h; at 28.7 µM (top of the series); parasite line A. The essentials:
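Three-day growth assay of blood-stage parasites in erythrocytes (0.3% parasitemia, 2.5% hematocrit) at 37 C, 5% CO2, quantified by SYBR Green DNA staining after overnight detergent lysis.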
A general note: In qHTS, concentration-response curves come from the screen itself.
Consider `CC1=CCC(C(C)(C)O)CC1` (stereo not given), for which the activity, negative = inhibition is 7.42% (inactive).
Same read-out and setting: to `Oc1cc(O)c2c(c1)OC(c1ccc(O)c(O)c1)C(O)C2` (stereo not given) belongs -12.6% (inactive); to `CC1=C(/C=C/C(C)=C/C=C/C(C)=C/C=C/C=C(C)/C=C/C=C(C)/C=C/C2=C(C)CCCC2(C)C)C(C)(C)CCC1`, 0.195% (inactive); to `CCCCCCCC(=O)O`, 5.42% (inactive).
The same measure, in the same setting: to `Cc1c(C)c2c(c(C)c1O)CC[C@@](C)(CCC[C@H](C)CCC[C@H](C)CCCC(C)C)O2` belongs -10.2% (inactive).

The same assay, now with this note: P. falciparum in erythrocytes, SYBR Green DNA, 72 h; at 28.7 µM (top of the series); parasite line B.
On to `CC1=CCC(C(C)(C)O)CC1` (stereo not given), for which the activity, negative = inhibition is 12.4% (inactive).
On the same count and under the same terms, to `Oc1cc(O)c2c(c1)OC(c1ccc(O)c(O)c1)C(O)C2` (stereo not given) belongs -13.8% (inactive).
Still for that read-out and setting: to `CC1=C(/C=C/C(C)=C/C=C/C(C)=C/C=C/C=C(C)/C=C/C=C(C)/C=C/C2=C(C)CCCC2(C)C)C(C)(C)CCC1` belongs -0.801% (inactive); to `CCCCCCCC(=O)O`, 9% (inactive).
Still for that read-out and setting: to `Cc1c(C)c2c(c(C)c1O)CC[C@@](C)(CCC[C@H](C)CCC[C@H](C)CCCC(C)C)O2` belongs -2.69% (inactive).
